Results taken from PubChem BioAssay (NCATS).
“And” between values parts separate entries of the source, which are not always exact repeats. Equal values may be shown once. Results filed as inconclusive are left out. The source made the active and inactive calls. Unless noted, the call rests on the fitted dose curve; in most records, active means well fitted curve in the direction sought with a large enough effect; inconclusive means small, poorly fitted or top-dose-only effect, or another doubt; inactive means no such curve, though single readings can be large; an effect the other way counts as inactive or inconclusive.

Key:
[1] = qHTS assay for small molecule activators of the p53 signaling pathway (AID 651743; active means well fitted activation curve with a large enough effect in the signal ratio, not every such curve was filed as active; the % refers to the signal ratio; further: series mostly up to about 92 µM; % of control where 0% means no effect); details: HCT-116 p53RE-bla, beta-lactamase FRET ratio, 16 h; activation: active compounds read high
Summary of the method: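 Reporter: beta-lactamase driven by p53 response elements, stably integrated in HCT-116 cells. Cells seeded at 4,000/well, 5 h preincubation, compound (DMSO) 16 h at 37 C; B/G FRET substrate 2 h RT; fluorescence intensity read.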

[2] = qHTS assay for small molecule activators of the nuclear factor-kappa B (NF-kB) signaling pathway (AID 651749; active means well fitted activation curve with a large enough effect in the signal ratio; the % refers to the signal ratio; further: series mostly up to about 77 µM; % of control where 0% means no effect); details: NF-kB-bla ME-180 cells, beta-lactamase FRET ratio, 16 h; active compounds read high
Summary of the method: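 NF-kB-bla ME-180 cells, 2,000/well; 23 nL compound or DMSO pinned; 16 hr, 37C/5% CO2; beta-lactamase FRET read-out.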

[3] = qHTS assay for small molecule disruptors of the mitochondrial membrane potential - 1 hr assay (AID 651754; calls by dose curve; further: on the % scale 0 is the no-effect control and ±100 the full control effect; nearly all actives have a fitted effect of over 35% in size)
Summary of the method: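 In this qHTS format, a 1 hr compound treatment of HepG2 cells precedes Mito-MPS staining, and membrane potential is judged from aggregate (red) against monomer (green) fluorescence intensity.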

[4] = qHTS assay for small molecule disruptors of the mitochondrial membrane potential - 5 hr assay (AID 651755; calls by dose curve; further: on the % scale 0 is the no-effect control and ±100 the full control effect; nearly all actives have a fitted effect of over 40% in size)
Summary of the method: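 Read-out: ratiometric Mito-MPS fluorescence, green monomer (ex 490/em 535) vs red mitochondrial aggregate (ex 540/em 590). HepG2 cells treated 5 hr at 37C before 30 min dye loading.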

[5] = target: Tumor necrosis factor (Homo sapiens) (UniProt P01375); assay: qHTS assay to identify small molecules that stimulate Tumor Necrosis Factor-alpha (TNF-alpha) secretion (AID 651757; active means well fitted curve in the direction sought with a large enough effect in the signal ratio; the % refers to the signal ratio; further: 0% is about no effect)
Summary of the method: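 Using 3000 THP-1 cells per well, compounds and controls were applied for 17 hrs at 37 C. Detection followed with two labeled anti-TNF-alpha antibodies (cryptate donor, XL665 acceptor) for 3 hr at room temperature, measured by TR-FRET.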

[6] = qHTS assay to identify small molecules that stimulate interleukin-8 (IL-8) secretion (AID 651758; active means well fitted activation curve with a large enough effect in the signal ratio; the % refers to the signal ratio; further: 0% is about no effect)
Summary of the method: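 Compounds are added to THP-1 cells (2000 per well) and left 16 hrs at 37 C. A labeled anti-IL-8 antibody pair is then added, and IL-8 secretion is measured by time-resolved FRET after 1-3 hrs at room temperature.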

[7] = qHTS assay for environmental chemicals that activate the Aryl hydrocarbon Receptor (AhR) signaling pathway (AID 651777); details: 1A2-DRE human hepatoma cells, luciferase, 24 h; activation: active compounds read high; further: % of control where 0% means no effect; nearly all actives have a fitted effect of over 15% in size
Summary of the method: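 1A2-DRE human hepatoma reporter line; 1,200 cells/well; cmpd or DMSO 24 h, 37 C/5% CO2; One-Glo 30 min RT; luciferase lum.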

[8] = target: Peroxisome proliferator-activated receptor alpha (Homo sapiens) (UniProt Q07869); assay: qHTS assay for small molecule agonists of the peroxisome proliferator-activated receptor alpha (PPARalpha) signaling pathway (AID 651778); details: PathHunter PPARalpha complementation, chemiluminescence, 6 h; max response: active compounds read high; further: % of control where 0% means no effect
Summary of the method: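 Enzyme-fragment complementation assay in which ligand-bound PPARalpha translocates and forms an active enzyme that generates chemiluminescence. Cells were plated overnight, exposed to compound for 6 hr at 37 C, and then given detection reagent for 60 min at room temperature.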

[9] = target: Nuclear receptor ROR-gamma (Homo sapiens) (UniProt P51449); assay: qHTS assay for small molecule antagonists of the retinoid-related orphan receptor gamma (ROR-gamma) signaling pathway (AID 651802);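 further: CHO cells with doxycycline-induced ROR-gamma expression; luciferase reporter luminescence driven by ROR response element; series mostly up to about 92 µM; on the % scale 0 is the no-effect control and ±100 the full control effect; nearly all actives have a fitted effect of over 60% in size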
Summary of the method: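 Doxycycline-induced reporter activity in engineered CHO cells (TET-inducible ROR, RORE-LUC) was measured by luminescence after 16hr compound exposure at 37C.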

[10] = qHTS assay for small molecule agonists of the antioxidant response element (ARE) signaling pathway measured by Nrf2-dependant transcriptional activity (AID 720636; active means well fitted curve in the direction sought with a large enough effect in the repeat runs; an effect the other way counts as inactive or inconclusive;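 further: HepG2 cells with an ARE-driven luciferase reporter; % of control where 0% means no effect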)
Summary of the method: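 Cells: ARE-luc HepG2 with Nrf2-responsive luciferase. Medium contained 1% dialyzed FBS. Compound exposure lasted 16 hr at 37 C and 5% CO2, followed by ONE-Glo luciferase detection.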

[11] = qHTS assay for small molecule antagonists of the retinoid-related orphan receptor gamma (ROR-gamma) signaling pathway - cell viability counter screen (AID 720652; active means well fitted curve in the direction sought with a large enough effect in the repeat runs; an effect the other way counts as inactive or inconclusive;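 further: CHO reporter cells with doxycycline-induced ROR-gamma expression; series mostly up to about 92 µM; compound exposure lasted 16 hr before ATP read; on the % scale 0 is the no-effect control and ±100 the full control effect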)
Summary of the method: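 ATP-based viability readout in the ROR-gamma reporter CHO cells after 16 hr compound exposure under doxycycline induction.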

[12] = qHTS assay for small molecule agonists of the antioxidant response element (ARE) signaling pathway measured by Nrf2-dependant transcriptional activity - cell viability counter screen (AID 720653; active means well fitted curve in the direction sought with a large enough effect in the repeat runs; an effect the other way counts as inactive or inconclusive; further: on the % scale 0 is the no-effect control and ±100 the full control effect); details: ARE-bla HepG2 viability, CellTiter-Glo ATP luminescence, 16 h; max response: active compounds read low
Summary of the method: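 ARE-bla HepG2 cells treated with compounds for 16 h at 37C; this counter screen measures viability as intracellular ATP by CellTiter-Glo luminescence after 30 min at room temperature.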

[13] = qHTS assay for cell viability of HEK293 cells (AID 743288); details: ATP luminescence (CellTiter-Glo), 18 h; max response: active compounds read low; further: on the % scale 0 is the no-effect control and ±100 the full control effect; nearly all actives have a fitted effect of over 50% in size
Summary of the method: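 Viable-cell counts were inferred from luciferase-based ATP content in HEK293 cells seeded at 2,000/well, pre-incubated ≥5 h, then dosed with DMSO-solubilised compounds for 18 h at 37 C.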

[14] = qHTS assay for cell viability of the p53RE-bla HCT-116 cell line (AID 743292); further: on the % scale 0 is the no-effect control and ±100 the full control effect; nearly all actives have a fitted effect of over 55% in size
Summary of the method: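 HCT-116 p53RE-bla cells seeded 4,000/well; 5 h at 37 C; compound (DMSO) added; 16 h at 37 C; CellTiter-Glo added, 30 min RT; luminescence read.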

[15] = HepG2 viability counterscreen (readout 2: ATP content) against the NCATS DSHEA and TCM libraries (AID 1794840); further: 0% is about no effect
Summary of the method: (§1)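 Same wells read twice: first fluorescence from cleaved GF-AFC substrate (25 uM final, 30 min, 37C) for live-cell protease, then CellTiter-Glo luminescence after 30 min at room temperature for ATP. HepG2 cells were exposed ~24 h to substances.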

[16] = HepG2 viability counterscreen (readout 1: protease activity) against the NCATS DSHEA and TCM libraries (AID 1794841);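 further: cells exposed to compounds for about 24 h before the protease read; 0% is about no effect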
Summary of the method: as §1

[17] = target: Cytochrome P450 3A4 (Homo sapiens) (UniProt P08684); assay: qHTS for inhibitors of CYP3A4 against the NCATS DSHEA and TCM libraries (AID 1919971);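 further: on the % scale 0 is the no-effect control and ±100 the full control effect; inhibition lowers luminescence from luciferin made by CYP3A4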
Summary of the method: (§2)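 Isoform-specific enzyme and substrate levels; enzyme-free wells as background. Reaction: 1x NADPH regenerating system, 30-45 min, room temperature, shielded from light; luminescent detection reagent added, 30 min.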

[18] = target: Cytochrome P450 2D6 (Homo sapiens) (UniProt P10635); assay: qHTS for inhibitors of CYP2D6 against the NCATS DSHEA and TCM libraries (AID 1919972); further: on the % scale 0 is the no-effect control and ±100 the full control effect
Summary of the method: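 qHTS, concentration–response format with most substances from 19.5 nM. CYP2D6 + pro-luciferin substrate, 15 min with compound, then 1x NADPH regen, 30–45 min RT dark. Glo detection 30 min, luminescence. Quinidine control.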

[19] = target: Cytochrome P450 2C19 (Homo sapiens) (UniProt P33261); assay: qHTS for inhibitors of CYP2C19 against the NCATS DSHEA and TCM libraries (AID 1919974);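 further: luminescence from luciferin released by CYP2C19 oxidation of a pro-luciferin substrate; on the % scale 0 is the no-effect control and ±100 the full control effect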
Summary of the method: as §2

[20] = KB-3-1 P-gp reporter qHTS against the NCATS DSHEA and TCM libraries (AID 1919975); further: 0% is about no effect
Summary of the method: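 KB-3-1 parental line, 1536-well qHTS: cells seeded, ~4 h attachment, pintool compound addition, ~72 h at 37C, then CellTiter-Glo, 30 min RT, luminescence. Concentration-response format.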

[21] = qHTS Counterscreen for compound interference against the NCATS DSHEA and TCM libraries (AID 1919978); details: firefly luciferase detection reagent interference, luminescence;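 further: compounds preincubated with 1 µM D-luciferin or buffer before detection reagent; % of control where 0% means no effect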
Summary of the method: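 Compounds, titrated from 19.5 nM to 39.8 uM final, were pinned onto 1 uM D-luciferin or plain 100 mM potassium phosphate. After 15 min at room temperature, luciferin detection reagent was added for 30 min before the luminescence read.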

[22] = Dual reporter qHTS for agonist of Pregnane X Receptor (hPXR) against the NCATS DSHEA and TCM libraries: Fluorescence readout (AID 1920058); further: 0% is about no effect
Summary of the method: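 In this qHTS counter-read, reporter-bearing HepG2 cells in charcoal-stripped serum received substances for approximately 24 h before viability was assessed fluorometrically with CellTiter-Fluor.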

[23] = target: Nuclear receptor subfamily 1 group I member 2 (Homo sapiens) (UniProt O75469); assay: Dual reporter qHTS for antagonist of Pregnane X Receptor (hPXR) against the NCATS DSHEA and TCM libraries: Luminescence Readout (AID 1920060);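 further: HepG2 cells carrying hPXR luciferase reporter stimulated with rifampicin at 2 µM; 0% is about no effect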
Summary of the method: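 Antagonist mode: rifampicin 2 uM final co-added with compounds to hPXR-LucHepG2 cells for 24 h at 37C. Viability by CellTiter-Fluor, Ex/Em 405/540 nm, 1 h; reporter by ONE-Glo luminescence.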

[24] = target: Nuclear receptor subfamily 1 group I member 2 (Rattus norvegicus) (UniProt Q9R1A7); assay: qHTS assay for small molecule activators of the rat pregnane X receptor (rPXR) signaling pathway (AID 651751; call rule not given here; further: 0% is about no effect); details: rPXR reporter cells, luciferase (One-Glo), 24 h
[25] = qHTS assay for small molecule activators of the human pregnane X receptor (PXR) signaling pathway (AID 720659; call rule not given here; further: 0% is about no effect)

Nuclear receptor subfamily 1 group I member 2 (Rattus norvegicus), sequence (Q9R1A7 whole entry, looked up): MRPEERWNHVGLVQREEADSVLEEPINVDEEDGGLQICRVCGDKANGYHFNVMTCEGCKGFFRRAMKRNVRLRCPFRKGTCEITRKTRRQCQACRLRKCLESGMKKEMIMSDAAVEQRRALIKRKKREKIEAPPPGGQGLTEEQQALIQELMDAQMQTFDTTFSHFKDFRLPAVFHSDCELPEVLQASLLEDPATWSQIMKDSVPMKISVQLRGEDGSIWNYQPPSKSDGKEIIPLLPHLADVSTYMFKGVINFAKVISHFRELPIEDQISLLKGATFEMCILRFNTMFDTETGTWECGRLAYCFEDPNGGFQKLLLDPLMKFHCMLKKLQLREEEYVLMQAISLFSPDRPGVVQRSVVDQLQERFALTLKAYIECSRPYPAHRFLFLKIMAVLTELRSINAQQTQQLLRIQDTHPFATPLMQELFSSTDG
Peroxisome proliferator-activated receptor alpha (Homo sapiens), sequence (Q07869 whole entry, looked up, the tested form may be a part): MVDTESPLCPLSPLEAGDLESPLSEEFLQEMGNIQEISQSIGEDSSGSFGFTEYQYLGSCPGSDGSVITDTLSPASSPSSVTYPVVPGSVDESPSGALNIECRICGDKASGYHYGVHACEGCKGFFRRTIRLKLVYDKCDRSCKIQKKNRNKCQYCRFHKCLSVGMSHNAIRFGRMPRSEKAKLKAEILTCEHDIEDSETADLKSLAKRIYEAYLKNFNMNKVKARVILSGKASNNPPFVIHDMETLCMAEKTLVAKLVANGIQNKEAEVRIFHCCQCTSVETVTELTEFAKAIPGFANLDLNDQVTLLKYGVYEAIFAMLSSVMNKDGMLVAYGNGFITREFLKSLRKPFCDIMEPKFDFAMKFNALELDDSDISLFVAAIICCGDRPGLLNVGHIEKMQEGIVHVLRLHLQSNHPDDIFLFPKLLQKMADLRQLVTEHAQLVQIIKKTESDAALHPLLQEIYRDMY
Cytochrome P450 2D6 (Homo sapiens), sequence (P10635 whole entry, looked up): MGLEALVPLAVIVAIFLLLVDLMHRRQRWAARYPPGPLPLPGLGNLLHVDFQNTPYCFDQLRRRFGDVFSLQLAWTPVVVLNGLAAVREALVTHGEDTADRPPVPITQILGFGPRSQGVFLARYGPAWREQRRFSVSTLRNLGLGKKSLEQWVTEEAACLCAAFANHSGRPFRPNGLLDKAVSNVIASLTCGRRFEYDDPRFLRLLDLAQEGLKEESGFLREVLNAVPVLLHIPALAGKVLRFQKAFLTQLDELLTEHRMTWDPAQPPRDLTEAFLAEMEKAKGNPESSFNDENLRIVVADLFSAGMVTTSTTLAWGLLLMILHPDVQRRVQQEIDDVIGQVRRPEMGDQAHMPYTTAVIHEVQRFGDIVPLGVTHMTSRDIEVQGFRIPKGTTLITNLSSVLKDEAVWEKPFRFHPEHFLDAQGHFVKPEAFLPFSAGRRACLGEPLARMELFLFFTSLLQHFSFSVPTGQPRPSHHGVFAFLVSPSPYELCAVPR
Cytochrome P450 3A4 (Homo sapiens), sequence (P08684 whole entry, looked up, canonical isoform): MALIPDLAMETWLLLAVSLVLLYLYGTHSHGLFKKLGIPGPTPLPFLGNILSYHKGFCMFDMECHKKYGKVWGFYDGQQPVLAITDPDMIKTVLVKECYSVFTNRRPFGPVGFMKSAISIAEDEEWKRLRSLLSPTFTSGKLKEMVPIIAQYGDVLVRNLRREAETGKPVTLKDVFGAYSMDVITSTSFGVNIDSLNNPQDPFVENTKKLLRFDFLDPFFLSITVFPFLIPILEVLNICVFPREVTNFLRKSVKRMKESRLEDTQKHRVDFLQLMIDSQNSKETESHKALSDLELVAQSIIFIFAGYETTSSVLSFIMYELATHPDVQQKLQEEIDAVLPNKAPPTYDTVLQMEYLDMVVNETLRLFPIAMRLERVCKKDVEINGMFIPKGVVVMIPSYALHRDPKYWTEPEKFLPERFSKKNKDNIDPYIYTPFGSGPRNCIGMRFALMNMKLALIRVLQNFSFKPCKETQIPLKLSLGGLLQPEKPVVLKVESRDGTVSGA
Nuclear receptor subfamily 1 group I member 2 (Homo sapiens), sequence (O75469 whole entry, looked up): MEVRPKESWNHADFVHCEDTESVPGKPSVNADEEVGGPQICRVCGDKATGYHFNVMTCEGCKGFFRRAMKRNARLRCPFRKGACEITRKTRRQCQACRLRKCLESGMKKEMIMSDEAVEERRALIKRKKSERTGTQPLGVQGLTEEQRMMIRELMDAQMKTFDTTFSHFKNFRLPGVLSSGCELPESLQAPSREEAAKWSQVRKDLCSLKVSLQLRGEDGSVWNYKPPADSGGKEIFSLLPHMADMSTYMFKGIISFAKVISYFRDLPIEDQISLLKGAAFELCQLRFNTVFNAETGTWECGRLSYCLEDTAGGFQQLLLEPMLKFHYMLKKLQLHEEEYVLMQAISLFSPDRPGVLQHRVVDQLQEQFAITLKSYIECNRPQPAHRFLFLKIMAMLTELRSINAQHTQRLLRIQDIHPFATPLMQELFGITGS
Cytochrome P450 2C19 (Homo sapiens), sequence (P33261 whole entry, looked up): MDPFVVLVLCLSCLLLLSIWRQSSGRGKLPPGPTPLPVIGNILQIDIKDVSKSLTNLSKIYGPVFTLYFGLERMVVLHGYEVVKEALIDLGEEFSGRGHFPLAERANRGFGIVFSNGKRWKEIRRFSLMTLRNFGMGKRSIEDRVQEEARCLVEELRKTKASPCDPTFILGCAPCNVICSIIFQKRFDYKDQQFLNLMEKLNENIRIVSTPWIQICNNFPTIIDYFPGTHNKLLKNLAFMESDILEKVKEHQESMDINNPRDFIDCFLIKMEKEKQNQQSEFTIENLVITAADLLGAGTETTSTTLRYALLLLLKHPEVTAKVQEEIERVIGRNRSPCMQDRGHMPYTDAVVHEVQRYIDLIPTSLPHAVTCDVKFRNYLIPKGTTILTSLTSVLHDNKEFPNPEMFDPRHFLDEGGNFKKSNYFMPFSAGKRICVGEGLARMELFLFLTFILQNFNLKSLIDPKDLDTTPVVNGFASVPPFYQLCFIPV
Tumor necrosis factor (Homo sapiens), sequence (P01375 whole entry, looked up): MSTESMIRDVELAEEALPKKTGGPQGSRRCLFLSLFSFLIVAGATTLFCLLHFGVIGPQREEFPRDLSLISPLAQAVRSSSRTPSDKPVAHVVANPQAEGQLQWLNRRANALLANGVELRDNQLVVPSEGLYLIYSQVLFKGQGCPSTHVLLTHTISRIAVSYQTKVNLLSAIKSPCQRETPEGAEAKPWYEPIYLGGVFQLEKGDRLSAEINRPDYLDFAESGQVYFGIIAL
Nuclear receptor ROR-gamma (Homo sapiens), sequence (P51449 whole entry, looked up): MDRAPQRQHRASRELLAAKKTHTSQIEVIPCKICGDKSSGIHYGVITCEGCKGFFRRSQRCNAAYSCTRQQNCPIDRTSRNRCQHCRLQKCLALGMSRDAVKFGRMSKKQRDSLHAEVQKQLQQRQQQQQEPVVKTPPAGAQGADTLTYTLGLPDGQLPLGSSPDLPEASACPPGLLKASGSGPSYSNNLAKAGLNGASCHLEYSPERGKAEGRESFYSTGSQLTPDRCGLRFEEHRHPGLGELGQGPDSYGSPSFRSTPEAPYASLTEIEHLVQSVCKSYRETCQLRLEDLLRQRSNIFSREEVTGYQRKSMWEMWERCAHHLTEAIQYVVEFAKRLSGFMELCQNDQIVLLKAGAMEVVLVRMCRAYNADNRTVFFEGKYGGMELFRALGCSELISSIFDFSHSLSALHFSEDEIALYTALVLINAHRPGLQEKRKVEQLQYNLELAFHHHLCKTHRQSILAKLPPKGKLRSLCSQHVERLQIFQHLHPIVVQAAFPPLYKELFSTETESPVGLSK

C=CCc1ccc(OC)c(OC)c1
inactive: activation [1] 0.847% and -0.413% | activation [2] -0.295% and 0.286% | Potency [3] | Potency [4] | outcome [5] | Potency [6] | activation [7] 0.456% and 0.0921% | max response [8] 8.14% and -0.977% | Potency [9] | Potency [10] | Potency [11] | max response [12] -3.29% and -7.51% | max response [13] 3.16% and -7.18% | Potency [14] | outcome [15] | outcome [16] | Potency [17] | Potency [18] | Potency [19] | outcome [20] | max response [21] -1.2% | outcome [22] | outcome [23] | max response [24] -0.697% and 1.19% | outcome [25]
